In the library only some 5.8% were active in any assay of this set; here they are far more common.
12-LOX inh: ALOX12 (human) lipoxygenase inhibition; P18054; purified 12hLO, xylenol orange hydroperoxide absorbance; Potency, µM (doses to about 108 µM), hits mostly inhibitors; 580,000 compounds, 1.1% hits; AID 1671190
Target sequence (P18054 whole entry, looked up): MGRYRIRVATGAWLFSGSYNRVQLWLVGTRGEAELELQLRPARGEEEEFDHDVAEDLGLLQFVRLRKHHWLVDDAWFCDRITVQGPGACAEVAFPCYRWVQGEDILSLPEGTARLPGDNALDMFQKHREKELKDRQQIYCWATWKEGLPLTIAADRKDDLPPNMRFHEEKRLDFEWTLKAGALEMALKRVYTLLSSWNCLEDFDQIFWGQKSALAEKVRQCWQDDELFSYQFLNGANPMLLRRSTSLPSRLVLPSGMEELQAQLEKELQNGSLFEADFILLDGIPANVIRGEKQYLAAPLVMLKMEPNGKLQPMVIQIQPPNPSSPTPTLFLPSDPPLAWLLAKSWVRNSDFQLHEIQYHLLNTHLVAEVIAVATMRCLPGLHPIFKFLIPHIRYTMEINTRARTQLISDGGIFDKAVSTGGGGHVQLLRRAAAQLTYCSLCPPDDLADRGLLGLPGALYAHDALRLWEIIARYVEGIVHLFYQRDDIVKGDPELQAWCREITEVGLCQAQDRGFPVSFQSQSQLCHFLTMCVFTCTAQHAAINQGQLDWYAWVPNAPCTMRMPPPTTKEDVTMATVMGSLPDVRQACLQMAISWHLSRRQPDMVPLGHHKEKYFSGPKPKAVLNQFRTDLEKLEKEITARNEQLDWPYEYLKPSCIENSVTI
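Purified human 12hLO at 150 nM in 25 mM Hepes, 0.01% Triton X-100, pH 7.0, preincubated 15 min at room temperature with compound. Reaction started with 40 uM arachidonic acid, 30 min at room temperature. Hydroperoxide measured by Fe-xylenol orange, 573/405 nm absorbance ratio.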
MCF10A rereplic: inducers of DNA re-replication in MCF 10A breast cells; Potency, µM (titrated, usually from 46.1 µM), hits mostly activators; MCF 10A DNA re-replication, Hoechst nuclear intensity, 48 h; 350,000 compounds, 2.9% hits; also: nearly all actives have a fitted effect of over 50% in size
SW480 rereplic: inducers of DNA re-replication in SW480 colon cancer cells | SW480 DNA re-replication, Hoechst DNA content imaging, 48 h | Potency, µM (titrated, usually from 46.1 µM), actives largely listed as activators | 340,000 compounds, 1.8% hits | AID 624297; also: nearly all actives have a fitted effect of over 55% in size
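250 cells/well; 23 nL cpd via pin tool; 48 hr, 37 C, 5% CO2; Hoechst 40 min; imager read of total nuclear intensity, ex 405/em 500-530 nm.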
KB-3-1 cytotox: kills parental KB-3-1 adenocarcinoma cells. KB-3-1 viability, CellTiter-Glo ATP luminescence, 72 h. Potency, µM (series often up to 46.1 µM), hits mostly cytotoxic. 400,000 compounds, 1.4% hits. AID 1347075; also: nearly all actives have a fitted effect of over 60% in size
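Here the drug-naive KB-3-1 line serves as comparator for MDR sub-line selectivity; cells received compound titrations, 72 h at 37 °C, then CellTiter-Glo readout.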
PINK1 expr mod: PINK1 expression modulation | 410,000 compounds, 0.2% hits | AID 624263 | Potency, µM (series often up to 76.6 µM), actives largely listed as activators | PINK1 immunofluorescence, high-content cytometry, 24 h; active = well fitted activation curve with a large enough effect; inconclusive = small, poorly fitted or top-dose-only effect; cell line not stated here; also: nearly all actives have a fitted effect of over 65% in size
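PINK1 protein, normally rapidly degraded, was detected by immunofluorescence after 24 hour compound treatment of a stable cell line. Titration data (5 concentrations) came from laser-scanning cytometry, with CCCP-treated wells as controls.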
KB-V1 cytotox: KB-V1 MDR subline cytotoxicity | Potency, µM (top dose mostly 46.1 µM), most hits filed as cytotoxic | KB-V1 MDR cells viability, CellTiter-Glo, 72 h | 400,000 compounds, 3.4% hits; also: nearly all actives have a fitted effect of over 60% in size
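Compound-treated KB-V1 multidrug-resistant cells, 72 h, 37 degrees C; viability by CellTiter-Glo. Fitted qHTS curves give the values.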
Hits are given with their value; - = inactive; ? = inconclusive; . = no result given. Unless noted, calls follow the shape of the dose curve; as a rule, active = well fitted curve in the direction sought with a large enough effect; inconclusive = small, poorly fitted or top-dose-only effect, or another doubt; inactive = no such curve, though single readings can be large; an effect the other way counts as inactive or inconclusive.

SMILES | 12-LOX inh | MCF10A rereplic | SW480 rereplic | KB-3-1 cytotox | PINK1 expr mod | KB-V1 cytotox
O=C(COc1ccccc1Cl)Nc1ccc(-c2nc3ccccc3o2)cc1 | - | . | . | . | . | .
Nc1ncnc2c1ncn2[C@@H]1O[C@H](CO)[C@@H](O)[C@@H]1O | - | 7.3µM | - | - | - | -
COC(=O)CN1C(=O)N/C(=C/c2ccc(OC)cc2)C1=O | - | - | - | - | - | -
CC(C)CCN1CCC(C2CCN(Cc3cccnc3)CC2)C1 (centres undefined) | - | . | . | . | . | .
CCCCCCNC(=O)C(C#N)c1nc2ccccc2nc1N1CCN(C(=O)OCC)CC1 (centres undefined) | - | . | . | . | . | .
O=C(CSc1nnc2sc3ccccc3n12)N1CCN(c2ccccc2)CC1 | - | - | - | - | - | 8.2µM
N#Cc1c(NC(=O)c2cc(C3CC3)on2)sc2c1CCC2 | ? | 3.3µM | 21µM | 13µM | - | -
CC1(C)Cc2c(c(N3CCOCC3)nc3snc(N)c23)CO1 | - | 10µM | - | 20µM | - | -
Cn1nc(C(=O)NC2CCN(c3cc(-c4cccs4)[nH]n3)C2)c2ccccc21 (centres undefined) | - | . | . | . | . | .
Nc1nc2ccccc2cc1C(=O)NCc1cccs1 | - | . | . | - | . | 16.4µM
C=Cc1ccc(Cn2c(C(=O)O)c(CNCc3ccccc3)c3ccc(OC)cc32)cc1 | 4µM | . | . | . | - | .
COc1ccc(CNn2c(C)nc3ccccc3c2=O)cc1 | - | - | - | - | - | -
Cc1ccc2nc(C)cc(C(=O)OC(C)C(=O)NC3CCCC3)c2c1 (centres undefined) | - | . | . | . | . | .
Cc1cc(Oc2nc3ccccn3c(=O)c2/C=C(\C#N)C(=O)NC2CCS(=O)(=O)C2)ccc1Cl (centres undefined) | ? | - | ? | - | - | -
O=C(NC[C@H]1Cn2c(-c3ccc(Cl)cc3)cnc2CO1)C1CCCC1 | - | . | . | . | . | .
Cc1cc(-c2nnc(-c3cc4ccccc4oc3=O)o2)c(C)n1-c1ccccc1 | - | 5.8µM | ? | ? | - | ?
CS(=O)(=O)c1ccc(C(=O)OCC(=O)Nc2cc(C(F)(F)F)ccc2Cl)cc1[N+](=O)[O-] | . | . | . | ? | - | -
CCOc1cc(C2NC(=O)NC(C)=C2C(=O)OCC(F)(F)F)ccc1O (centres undefined) | - | . | . | . | . | .
COc1cc(/C=N/NC(N)=S)ccc1OC(=O)c1ccc(C)cc1 | ? | - | - | - | - | -
COCCn1c(C)cc(C(=O)CSc2nc3ccccc3c(=O)[nH]2)c1C | - | - | - | - | - | ?
CCCCCCCCN1C(=O)[C@H](CC(=O)NCCCC)C[C@@]2(C(=O)OC)CC(C)(C)CC=C12 | ? | . | . | ? | . | 21µM
CCCCOCCCNC(=O)C[C@@H]1C[C@@]2(C(=O)OCC)CCCC=C2N(Cc2cccc3ccccc23)C1=O | ? | . | . | ? | - | 18µM
Cc1cc(-n2c(C)cc(C(=O)COc3cccnc3[N+](=O)[O-])c2C)no1 | - | 7.3µM | 8.2µM | ? | - | 16µM
CC1CCCN(S(=O)(=O)c2ccc(-c3nc(C#N)c(NCc4ccco4)o3)cc2)C1 (centres undefined) | - | . | . | . | . | .
CC(C)OCCCNC(=O)c1cccc(NC(=O)c2ccccc2)c1 | - | - | - | - | - | 16µM
SMILES | 12-LOX inh | MCF10A rereplic | SW480 rereplic | KB-3-1 cytotox | PINK1 expr mod | KB-V1 cytotox
Cc1cc(C)n(-c2ccn(Cc3ccc(Cl)cc3Cl)c(=O)n2)n1 | ? | - | - | - | - | 7.3µM
CCCCn1nnc(NC(=S)NC(=O)c2ccc(-c3cccc(Cl)c3Cl)o2)n1 | . | - | - | ? | - | 15µM
CCn1c(Cn2nnc(-c3ccccc3)n2)nnc1SCc1ccc(Cl)c(Cl)c1 | - | ? | - | ? | - | 23µM
Cc1ccc(OCC(=O)N(Cc2ccccc2)C(C)(C)C)c([N+](=O)[O-])n1 | - | - | - | - | - | 23µM
Cc1cccc(C(=O)Oc2c(Br)cc(Br)cc2/C=N/NC(=O)c2ccncc2)c1 | - | - | - | - | - | -
c1coc(-c2nc3ccccc3nc2-c2ccco2)c1 | 50.1µM | - | - | - | - | -
O=C(CCl)Nc1cc(-c2ccccc2)nn1-c1ccccc1 | ? | ? | ? | ? | - | 7.3µM

Screening results deposited in PubChem BioAssay by National Center for Advancing Translational Sciences (NCATS).
